In ChEMBL document CHEMBL1157539, “Thousands of chemical starting points for antimalarial lead identification” (Nature, 2010):

Legend:
Type in all cases: functional
[1] = test system: Plasmodium falciparum; test: GSK_TCMDC: Inhibition of Plasmodium falciparum 3D7 in whole red blood cells, using parasite LDH activity as an index of growth. Test compounds present at 2uM
[2] = test system: Plasmodium falciparum; test: GSK_TCMDC: Inhibition of Plasmodium falciparum Dd2 in whole red blood cells, using parasite LDH activity as an index of growth. Test compounds present at 2uM
[3] = test system: HepG2; test: GSK_TCMDC: Percent inhibition of human HepG2 cell line. Test compounds present at 10uM.

Compound	Inhibition [1] [%]	Inhibition [2] [%]	Inhibition [3] [%]
CN(C)CCNC(=O)c1ccc(-c2cnc3ccc(NCc4ccc(Cl)c(Cl)c4)nn23)cc1	98	98	60
Cc1cc(NC(=O)Nc2cccc(Cl)c2Cl)c2ccccc2n1	96	25	0
Cc1ccccc1Nc1nc(NCCc2ccccc2)nc2ccccc12	82	18	32
C=C[C@H]1CN(CCCCCCC)CC[C@H]1CCNc1ccnc2ccc(OC)cc12	95	81	99
CC(=O)Nc1sc(C)c(C)c1CN1CCc2ccccc2C1	93	94	0
CC1=C(C(=O)OCCOCc2ccccc2)C(c2ccccc2C(F)(F)F)C(C(=O)OCCOCc2ccccc2)=C(C)N1	89	87	0
COC(=O)c1cccc(CNCc2cccc(-c3cccc(-c4nc5cccc(C)c5[nH]4)c3)c2)c1.O=C(O)C(F)(F)F	100	47	0
CC(=O)Nc1cccc(C(=O)Nc2ccc(-c3cccc(-c4nc5cc(F)ccc5[nH]4)c3)cc2)c1	96	8	90
Cc1[nH]c2ccc(O)cc2c1C1CCN(CCCCCNC(=O)/C=C/c2ccc(Cl)c(Cl)c2)CC1	100	1	33
O=C(N[C@H]1CCN(CCc2ccc(O[C@H]3CCNC3)c(Cl)c2)C1)c1ccc(Cl)c(Cl)c1.O=C(O)C(F)(F)F	100	0	26
N=C(Nc1ccccc1)Nc1cccc(Cc2ccc([N+](=O)[O-])cc2)n1	96	19	28
